# According to PubChem BioAssay:
# Key:
# [1] = system: Human papillomavirus type 1a protein E7 (residues 44-93); assay: small molecules binding HPV E7 44-93 – biochemical, small-molecule microarray, residues 44-93, 635 nm fluorescence, primary screen (AID 1108); conditions: fluorescence 635 nm, higher = more signal;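 also: E7 fragment applied at 1 µg/mL in TBST for 1 h at 4 C; score combines spot fluorescence with its signal to noise ratio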
# [2] = hepatitis C replication reporter changes, two-sided – Huh7 cells, luciferase reporter, HCV replication inhibitor project, primary screen (AID 1109); conditions: Huh7 HCV replicon luciferase reporter, 48 h; higher = more signal;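 also: huh7 hepatoma cells harbouring a luciferase neomycin HCV replicon reporter; luciferase luminescence as measure of HCV replicon replication; test concentration not given here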
# [3] = target: Left-right determination factor 2 (Homo sapiens) (UniProt O00292); assay: small molecules binding LEFTY2 protein – biochemical, small-molecule microarray, 635 nm fluorescence scan, primary screen (AID 1110); conditions: higher = more signal
# Chain of Left-right determination factor 2 (Homo sapiens) (O00292 whole entry, looked up): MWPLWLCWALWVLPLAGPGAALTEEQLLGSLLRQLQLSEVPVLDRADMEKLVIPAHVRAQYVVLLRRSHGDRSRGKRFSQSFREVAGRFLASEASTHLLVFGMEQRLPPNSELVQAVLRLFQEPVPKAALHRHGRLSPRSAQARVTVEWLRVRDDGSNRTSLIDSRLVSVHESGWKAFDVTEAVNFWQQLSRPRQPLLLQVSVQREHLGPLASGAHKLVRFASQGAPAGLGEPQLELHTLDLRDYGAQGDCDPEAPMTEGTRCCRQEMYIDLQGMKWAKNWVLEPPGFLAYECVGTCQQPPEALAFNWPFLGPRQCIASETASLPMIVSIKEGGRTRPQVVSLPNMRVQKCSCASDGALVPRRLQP
# [4] = target: Calmodulin-1 (Homo sapiens) (UniProt P0DP23); assay: small molecules binding calmodulin-1 with EGTA – biochemical, small-molecule microarray, Cy5-labelled CALM1, profiling panel (AID 1111); conditions: Cy5-CALM1 binding fluorescence, higher = more signal;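 also: labelled calmodulin applied in Tris saline Tween buffer holding calcium plus EGTA and DTT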
# [5] = target: Calmodulin-1 (Homo sapiens) (UniProt P0DP23); assay: small molecules binding Ca-loaded calmodulin-1 – biochemical, small-molecule microarray, Cy5-labelled CALM1, plus calcium, artefact control for SMM control-protein annotation, profiling panel (AID 1112); conditions: Cy5-CALM1 binding fluorescence, higher = more signal;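 also: score merges spot fluorescence with signal to noise from triplicate slides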
# [6] = probe aWnt5a binding to arrayed compounds – biochemical, biotinylated probe, 635/667 nm fluorescence, primary screen (AID 1113); conditions: small-molecule microarray, higher = more signal;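 also: score merges 667 nm fluorescence intensity with signal-to-noise per printed feature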
# [7] = probe aShh binding to arrayed compounds – biochemical, biotinylated probe, 635/667 nm fluorescence, primary screen (AID 1114); conditions: small-molecule microarray, higher = more signal;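 also: probe is biotin-labelled aShh protein from a stem cell growth factor screen; measures binding of labelled protein to compounds printed on the slide; score merges feature fluorescence at 667 nm with signal-to-noise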
# [8] = probe aNog binding to arrayed compounds – biochemical, biotinylated probe, 635/667 nm fluorescence, primary screen (AID 1115); conditions: small-molecule microarray, higher = more signal;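 also: probe is biotinylated aNog protein used at 0.15 µg/mL for 1 h at 4 C; z-score combines 667 nm fluorescence of each spot with its signal to noise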
# [9] = target: Torsin-1A-interacting protein 1 (Homo sapiens) (UniProt Q5JTV8); assay: compound microarray binding of lysate hLAP1 – cell lysate, small-molecule microarray, COS7 lysate, 635/667 nm fluorescence, primary screen (AID 1116); conditions: 635 nm fluorescence, higher = more signal
# Chain of Torsin-1A-interacting protein 1 (Homo sapiens) (Q5JTV8 whole entry, looked up): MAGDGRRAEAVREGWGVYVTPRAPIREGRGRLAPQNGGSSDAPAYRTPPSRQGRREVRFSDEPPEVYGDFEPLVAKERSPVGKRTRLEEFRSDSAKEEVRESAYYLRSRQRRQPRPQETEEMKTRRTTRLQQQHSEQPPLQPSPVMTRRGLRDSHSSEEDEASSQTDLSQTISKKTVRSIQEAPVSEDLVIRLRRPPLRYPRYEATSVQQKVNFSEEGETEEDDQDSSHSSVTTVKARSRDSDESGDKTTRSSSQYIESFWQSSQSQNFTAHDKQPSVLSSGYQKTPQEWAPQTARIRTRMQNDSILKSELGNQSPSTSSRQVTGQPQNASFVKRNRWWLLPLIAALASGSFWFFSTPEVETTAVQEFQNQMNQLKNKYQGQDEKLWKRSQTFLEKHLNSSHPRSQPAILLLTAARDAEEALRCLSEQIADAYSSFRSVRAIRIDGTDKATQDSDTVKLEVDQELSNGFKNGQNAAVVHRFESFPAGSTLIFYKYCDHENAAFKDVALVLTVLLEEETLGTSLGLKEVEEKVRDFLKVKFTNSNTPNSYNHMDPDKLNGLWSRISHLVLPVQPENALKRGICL
# [10] = target: Alpha-bungarotoxin (Bungarus multicinctus) (UniProt P60615); assay: compounds binding labelled alpha-BTX control protein – biochemical, small-molecule microarray, Alexa647 label, 635/667 nm fluorescence, artefact control for SMM control protein annotation, profiling panel (AID 1117); conditions: alpha-BTX-A647 binding fluorescence, higher = more signal
# Chain of Alpha-bungarotoxin (Bungarus multicinctus) (P60615 whole entry, looked up): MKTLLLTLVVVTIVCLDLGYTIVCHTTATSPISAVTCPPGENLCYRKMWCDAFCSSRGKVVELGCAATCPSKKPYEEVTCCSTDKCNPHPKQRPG
SMILES,composite z-score [1],z-score [2],composite z-score [3],composite z-score [4],composite z-score [5],composite z-score [6],composite z-score [7],composite z-score [8],composite z-score [9],composite z-score [10]
COc1ccc([Si](C)(C)[C@H]2[C@H](CCn3cc([C@H](O)c4ccccc4)nn3)O[C@@]3(C(=O)N(C)c4c(Br)cc(C)cc43)[C@@H]2C)cc1,-0.0087,-4.19,0.285,0.0287,-0.0094,-0.124,0.0796,-0.411,0.088,0.14
COc1ccccc1CN1C(=O)c2ccccc2[C@](Cc2ccccc2I)(C(=O)NCCCN(C)C)[C@@H]1c1ccc(CO)cc1,1.35,-3.5,-0.371,-0.167,-0.272,0.134,0.215,1.44,0.549,0.812
CCCCC=C[C@@H](NC(=O)c1ccc(C(F)(F)F)cc1)c1ccccc1,-0.297,-0.887,-0.636,-0.0968,0.382,-0.134,0.0022,0.278,-0.946,-1.07
CCN(CC)c1ccc(N2CC=CC34O[C@@H]5C=CCOC(=O)[C@@H]5[C@H]3C(=O)N(CCCO)[C@@H]4C2=O)cc1 (stereo not given in full),0.295,-0.427,-0.934,-1,0.319,-0.124,0.258,0.223,0.0016,-1.57
C=C(CCCC)C(=O)CC[C@H](OC(=O)c1cccnc1)c1ccc(CO)o1,1.07,-1.26,1.16,0.223,-0.183,-0.0462,0.191,-0.116,0.706,0.542
CC(C)C[C@@H]1NC(=O)[C@@H]2C[C@H](C(=O)O)[C@H](c3ccc(O)cc3)N2C1=O,0.309,-0.836,0.695,1.31,0.192,-0.0512,0.0611,0.116,1.22,1.64
CO[C@H]1O[C@H](CO)[C@@H](OC(=O)Nc2ccc(C(F)(F)F)cc2)[C@H](OC(=O)Nc2ccccc2-c2ccccc2)[C@H]1OC(=O)Nc1ccccc1-c1ccccc1,1.47,-3.83,0.24,1.59,-0.135,-0.0445,0.0121,-0.136,0.731,1.36
O=C1C2C=CC(C(O)c3cccc(O)c3)N(Nc3ccccc3F)C2C(=O)N1c1ccccc1 (stereo not given),0.623,-2.21,-0.31,-0.325,-0.607,-0.0425,0.656,-0.261,-0.165,-0.234
CCCC=C(CCC)[C@@H](NS(=O)(=O)c1ccc(Cl)cc1)c1ccccc1,-0.201,-0.777,-1.34,0.451,0.781,0.954,0.508,1.07,-1.24,0.64
O=C1NC(=O)C2C1C=CC(C(O)c1ccc(F)cc1)N2Nc1ccccn1 (stereo not given),0.164,0.305,-0.0392,0.0754,-0.255,-0.124,0.0684,0.147,0.513,0.349
COc1ccc(NN2C(C(O)c3cc(C(F)(F)F)cc(C(F)(F)F)c3)C=CC3C(=O)N(C4CCCCC4)C(=O)C32)cc1 (stereo not given),0.258,-1.79,-0.0774,1.66,0.0635,0.485,0.611,1.82,1.06,0.698
C#CCN([C@H](/C=C/C1CC1)[C@@H](O)Cc1ccccc1)[C@@H](Cc1ccccc1)C(=O)OC,-0.197,-2.64,0.0052,-0.752,-0.861,-0.124,0.0639,-0.33,-0.188,-0.0484
O=C1OCCC/C=C\[C@H]2OC34C=CCN(Cc5ccccc5)C(=O)[C@H]3N(CCCCCO)C(=O)[C@@H]4C12 (stereo not given in full),-0.486,-1.06,-0.296,-1,-0.775,-0.169,0.0121,0.0847,2.22,-1.57
COCCOC(=O)N1C(=O)[C@@]2(c3cc(C#CC4=CCCCC4)ccc31)[C@H](c1ccc(OCCO)cc1)N1[C@H](c3ccccc3)[C@H](c3ccccc3)OC(=O)[C@H]1[C@@H]2C(=O)N1CCCCCCC1,0.67,-1.13,0.853,0.643,0.758,0.267,1.44,1.33,1.91,1.9
C=CCOC(=O)[C@H]1[C@@H]2C(=O)O[C@@H](c3ccccc3)[C@@H](c3ccccc3)N2[C@@H](c2ccc(OCCOC(=O)[C@@H]3C[C@@H]4C(=O)N[C@@H](CC(C)C)C(=O)N4[C@@H]3c3ccc(O)cc3)cc2)[C@]12C(=O)Nc1ccc(I)cc12,1.37,-1.16,0.835,1.81,0.303,0.0095,-0.0553,0.287,1.47,0.912
COC(=O)[C@@]1(CCS(=O)(=O)c2ccccc2)N=C(c2ccc(OCCCO)cc2)O[C@H]1c1ccccc1N=[N+]=[N-],1.38,-1.83,0.406,1.29,0.383,-0.0455,-0.0904,0.424,0.861,2.23

SMILES,composite z-score [1],z-score [2],composite z-score [3],composite z-score [4],composite z-score [5],composite z-score [6],composite z-score [7],composite z-score [8],composite z-score [9],composite z-score [10]
COC(=O)C1(CC(C)C)C=C2C(=C(C(C)C)C(=O)C2C)CN1 (stereo not given),-0.57,-0.193,-0.975,0.228,1.07,-0.0403,0.171,0.595,0.187,-0.77
Cc1ccc(F)cc1S(=O)(=O)N[C@@H]1CCN(Cc2ccc3c(c2)OCO3)C1,-0.28,-1.98,0.198,-0.786,-0.997,-0.176,-0.0626,-0.12,0.636,0.445
O=C1O[C@H](c2ccccc2)[C@H](c2ccccc2)N2[C@H]1[C@@H](C(=O)NC[C@H](O)c1ccccc1)[C@]1(C(=O)Nc3ccc(C#CCCO)cc31)[C@H]2c1ccccc1OCCO,1.4,-1.47,-0.66,0.548,-0.0628,-0.147,0.149,-0.0503,1.35,2.1
CCCCCCCCCCC(O)C1C=CC2C(=O)N(C)C(=O)C2N1N1CCCCC1 (stereo not given),-0.469,-0.941,-2.49,-0.311,1.4,-0.196,0.0278,0.715,-0.428,-1.09
NC(=O)[C@@]1(CCS(=O)(=O)c2ccccc2)COC(c2ccc(OCCCO)cc2)=N1,-0.244,-0.806,-0.323,1.12,0.549,-0.0495,0.138,-0.359,0.512,0.768
CCN(CC)c1ccc(N2CC=CC34O[C@@H]5C=CCOC(=O)[C@@H]5[C@H]3C(=O)N(CCO)[C@@H]4C2=O)cc1 (stereo not given in full),-0.73,0.466,-2.26,-0.97,0.266,-0.25,0.0756,-0.338,0.422,-1.29
C[C@@H](OCc1ccccc1)C1NC(=O)[C@@]23C(=O)N[C@@H](Cc4ccccc4)C2[C@H](C)[C@@]2(C)O[C@H]2C3/C=C/C/C=C\CNC(=O)[C@H](Cc2ccccc2)NC1=O (stereo not given in full),-0.677,-0.963,0.226,-0.629,-1.15,-0.035,-0.304,-0.289,0.252,-0.753
CN(C)C(=O)[C@@]1(CCS(=O)(=O)c2ccccc2)N=C(c2ccc(OCCCO)cc2)O[C@H]1c1ccccc1N=[N+]=[N-],1.43,-0.235,0.258,-0.038,-0.0024,0.0445,0.199,-0.484,1.56,0.901
COc1ccc(C#Cc2ccc3c(c2)[C@]2(C(=O)N3)[C@H](c3ccc(OCCO)cc3)N3[C@H](c4ccccc4)[C@H](c4ccccc4)OC(=O)[C@H]3[C@@H]2C(=O)O)cc1,1.46,-1.3,0.362,-0.17,-0.893,-0.0028,-0.0999,1.81,0.523,0.485
N#Cc1ccc(C(O)C2C=CC3C(=O)NC(=O)C3N2Nc2ccccn2)cc1 (stereo not given),0.447,-0.676,0.286,0.2,-0.272,-0.178,0.151,0.287,-0.298,0.617
NCCCC[C@@H]1NC(=O)[C@H]2C[C@@H](C(=O)NCc3ccc(F)cc3)[C@@H](c3ccc(O)cc3)N2C1=O,1.18,-0.0038,0.567,1.17,0.428,-0.0161,0.452,-0.171,2.33,1.26
COC(=O)[C@@]1(Cc2ccc(OC)cc2)[C@@H]2[C@@H](CC(=O)[C@H]2CC(=O)C(=O)N2CCCC2)CN1C(=O)c1ccccc1,0.43,-1.83,0.352,2.05,1.02,1.31,2.68,2.97,2.12,1.49
[N-]=[N+]=Nc1ccccc1[C@@H]1OC(c2ccc(OCCCO)cc2)=N[C@]1(Cc1ccccc1)C(N)=O,1.06,-0.837,-0.391,1.04,0.719,-0.166,0.173,-0.0956,0.0305,0.209
COCCOC(=O)N1C(=O)[C@@]2(c3cc(C#CC4(O)CCCCCC4)ccc31)[C@H](c1ccccc1OCCO)N1[C@H](c3ccccc3)[C@H](c3ccccc3)OC(=O)[C@H]1[C@@H]2C(=O)N1CCCCCCC1,1.06,-2.28,0.502,1.67,1.46,0.355,0.661,2.71,3.51,1.49
COCCOC(=O)N1C(=O)[C@@]2(c3cc(C#CC4=CCCCC4)ccc31)[C@H](C(=O)N1CCN(c3ncccn3)CC1)[C@H]1C(=O)O[C@H](c3ccccc3)[C@H](c3ccccc3)N1[C@@H]2c1ccccc1OCCO,1.38,-1.9,0.419,0.936,0.473,-0.0778,-0.19,-0.0845,0.961,0.903
